The list is not random: actives were taken first. Their share in the collection is about 5.2%.
FLuc inh: blocks Photinus pyralis firefly luciferase activity; hit rate 2.2% among 72,000; purified firefly luciferase, luminescence, 8 min; Potency, µM (doses to about 57.1 µM), most hits filed as inhibitors; also: nearly all actives have a fitted effect of over 40% in size
Target sequence (P08659 whole entry, looked up): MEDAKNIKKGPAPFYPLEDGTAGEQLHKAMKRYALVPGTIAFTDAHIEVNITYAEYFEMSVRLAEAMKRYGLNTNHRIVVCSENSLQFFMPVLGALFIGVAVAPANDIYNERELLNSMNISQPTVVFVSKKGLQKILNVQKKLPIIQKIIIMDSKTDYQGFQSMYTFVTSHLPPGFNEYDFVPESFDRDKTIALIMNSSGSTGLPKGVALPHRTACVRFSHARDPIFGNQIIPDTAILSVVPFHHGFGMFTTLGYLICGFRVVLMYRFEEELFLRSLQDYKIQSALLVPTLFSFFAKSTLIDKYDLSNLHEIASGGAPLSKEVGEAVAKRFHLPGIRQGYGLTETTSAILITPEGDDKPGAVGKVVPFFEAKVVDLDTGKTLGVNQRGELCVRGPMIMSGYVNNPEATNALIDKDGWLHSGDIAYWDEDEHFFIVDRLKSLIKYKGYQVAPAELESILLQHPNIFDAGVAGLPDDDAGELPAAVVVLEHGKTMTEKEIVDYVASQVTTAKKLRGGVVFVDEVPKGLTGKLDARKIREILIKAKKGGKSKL
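Here, luciferase activity is measured as luminescence following an 8 min room-temperature reaction at 10 uM ATP, pH 7.2. Every library sample is titrated.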
PK Bst: pyruvate kinase (B. stearothermophilus) modulation. Potency, µM. hit rate 1.2% among 51,000. purified pyruvate kinase, luminescence ATP production; ribose 5-phosphate activator present at AC10; in the data active = potency below about 11 µM; inconclusive = mostly about 12 µM to 25 µM;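 the screen sought inhibitors and activators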
TSHR ag: TSH receptor (human) agonism | AID 926 | Potency, µM (series often up to 57.1 µM), usual class: activators | hit rate 0.48% among 73,000 | HEK293-CNG-TSHR cells (CNG channel as cAMP sensor), membrane potential dye, cAMP; active = well fitted activation curve with a large enough effect in the main read-out, with a control signal flat, not every such curve was filed as active; inconclusive = small, poorly fitted or top-dose-only effect, or a change in a side signal; inactive = no such curve, though single readings can be large or run the other way; reference of the percent scale not stated here;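 also: the control signal comes from parental cells without the receptor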
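HEK 293 cells stably expressing TSHR and a cAMP-gated CNG channel; parental CNG-only cells as counterscreen. Cells preloaded 60 min with membrane potential dye plus 100 uM RO 20-1724, then compound 30 min; fluorescence read at 590 nm.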
HEK293 cAMP ctrl: raises cAMP in parental HEK293 cells, TSHR agonist counter-screen; parental HEK293 CNG cAMP sensor, membrane potential fluorescence; Potency, µM (top dose mostly 57.1 µM), usual class: activators; hit rate 2.5% among 73,000; AID 938; also: nearly all actives have a fitted effect of over 55% in size
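Parental HEK 293 cells stably expressing a cAMP-gated CNG channel were loaded with membrane potential dye containing 100 uM RO 20-1724 for 60 min. Compound added for 30 min; depolarization read as fluorescence intensity at 590 nm.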
Hits are given with their value; - = inactive; ? = inconclusive; . = no result shown; ! = not active in a repeat; [ ] = another dose, or the depositor's remark. Unless noted, calls follow the shape of the dose curve; as a rule, active = well fitted curve in the direction sought with a large enough effect; inconclusive = small, poorly fitted or top-dose-only effect, or another doubt; inactive = no such curve, though single readings can be large; an effect the other way counts as inactive or inconclusive.

SMILES	FLuc inh	PK Bst	TSHR ag	HEK293 cAMP ctrl
COCC(=O)Nc1ccc(N(C)C)cc1	-	-	-	-
CN1CCN(c2ncc3nc(-c4cn(C)c5ccccc45)c(=O)n(C[C@H]4CCCO4)c3n2)CC1	-[11.4 µM]	.	-	-
Cc1cc(C)c(C(=O)CSc2nnc(-c3ccccc3Br)o2)cc1C	-	-	?	15.8µM
CCOc1ccc2cc(C#N)c(SCC(=O)N3CCOCC3)nc2c1	-	-	-	-
O=C(c1cc2ccccc2oc1=O)N1CCN(Cc2ccc3c(c2)OCO3)CC1	-	-	-	-
CCCCC(c1nnnn1C1CCCC1)N1CCN(C2CCCCC2)CC1 (stereo unspecified)	-	-	?	2.5µM
CCOc1cc(NC(=O)C2CC2)c(OCC)cc1NC(=O)c1ccccn1	-	-	-	-
O=C(NCCN1CCCCC1)/C(=N\O)c1ccccc1	-	-	.	.
COc1cc2cc(C(=O)Nc3ccccc3)c(N)nc2cc1OC	10µM	-	.	-
COc1ccccc1NC(=O)c1ccc(-c2ccccc2F)o1	-	-	?	25µM
COCc1[nH]nc2c1C1(CCC3(CC1)OCCO3)C(C#N)=C(N)O2	-	-	-	-
CCC(c1nnnn1Cc1ccc2c(c1)OCO2)N1CCN(c2ccc(OC)cc2)CC1 (stereo unspecified)	-	-	?	?
CC(=O)c1c(C)n(-c2ccccc2)c2ccc(OCC(O)CN3CCOCC3)cc12 (stereo unspecified)	-	-	?	13µM
CN1CCN(c2nc3c(c(=O)[nH]c(=O)n3C)n2CCOc2ccccc2)CC1	-	-	-	-
Oc1ccc(N2CCN(c3ncnc4sc5c(c34)CCC5)CC2)cc1	-	.	.	-
O=C(NCCN1C(=O)C2C3C=CC(C3)C2C1=O)Nc1ccc(Br)cc1 (stereo unspecified)	16µM	.	-	-
O=C(c1cc(C(F)(F)F)cc(C(F)(F)F)c1)N1CCC2(CCCN(c3ccncc3)C2)CC1	-[11.4 µM]	.	?	7.9µM
O=C(Nc1ccccc1)N1CC=C(c2ccc(F)cc2)CC1	-	-	-	-
NS(=O)(=O)c1ccc(CNC(=O)NC23CC4CC(CC(C4)C2)C3)cc1	-	-	-	-
Brc1ccc(-c2nc(-c3ccncc3)no2)o1	-	-	-	-
CCn1cc(SCC(=O)Nc2cc(C)on2)c2ccccc21	-	.	-[11.4 µM]	-
Cc1cccc(-c2nc(CSCC(=O)NCCCN3CCOCC3)c(C)o2)c1	-	-	-[11.4 µM]	-
CCC(CC)C(=O)Nc1c2cnn(-c3ccccc3)c2nc(=O)n1-c1ccccc1	-	-	-	-
COC(=O)C1=C(C)OC(N)=C(C#N)C1c1ccccc1 (stereo unspecified)	-	-	-	-
COc1ccccc1-c1noc(-c2ccccc2C(=O)Nc2ccccc2)n1	-	-	?	25.1µM
SMILES	FLuc inh	PK Bst	TSHR ag	HEK293 cAMP ctrl
CCCCOC(=O)Nc1nc2ccc(OC)cc2s1	-	.	.	-[11.4 µM]
Clc1ccc(-c2nnc(SCc3ccon3)o2)c(Cl)c1	7.94µM	10.2	-	-
CC(=O)c1c(C)n(CC(=O)NCc2ccc3c(c2)OCO3)c2ccccc12	-	-	-	-
COc1ccccc1NC(=O)c1ccccc1SC	-	-	.	-
O=C(Nc1cccc(NC(=O)c2cccs2)c1)c1ccco1	-	-	-	-
COc1cc(SC)ccc1C(=O)Nc1ccon1	25µM	?	-	-
Cn1c(=O)c2[nH]c(-c3cccnc3)nc2n(C)c1=O	-	-	?	?
CC(C)=CC(=O)Nc1ccc2c(c1)OCO2	25µM	-	-	-
CN(C1CCS(=O)(=O)C1)S(=O)(=O)c1cccc2nsnc12 (stereo unspecified)	-	-	.	.
Brc1cccc(-c2nnc(-c3ccccc3)o2)c1	16µM	-	?	?
Cc1cccc2cc(CN(Cc3nnnn3Cc3ccco3)C3CCCC3)c3nnnn3c12	-	-	?	10µM
O=C(O)c1ccccc1C(=O)N1CCN(c2cccc(Cl)c2)CC1	-	-	-	-
O=C1CN(Cc2ccccc2)C(=NCc2ccco2)S1	-	-	-	-
CCn1c(SCC#N)nc2c(c1=O)C1(CCCC1)Cc1ccccc1-2	-	-	?	25µM
COC(=O)[C@@H]1C[C@H]1[C@@H](NC(=O)c1ccccc1)c1ccccc1	.	.	?	25µM
COCCNC(=O)C(c1cccc(OC)c1)N(C(=O)Cn1nnc2ccccc21)c1cccnc1 (stereo unspecified)	-	-	-	-
Cc1c(NC(=O)C2Cc3ccccc3CN2C(=O)c2ccco2)c(=O)n(-c2ccccc2)n1C (stereo unspecified)	-	-	-	-
O=C(Nc1cccc(-c2nnc(-c3ccccc3)o2)c1)c1ccco1	-	-	?	?
N#Cc1nc(-c2ccco2)oc1N1CCN(C(c2ccccc2)c2ccccc2)CC1	-	-	4µM	-
CCC(c1nnnn1Cc1ccc2c(c1)OCO2)N1CCN(c2ccc(F)cc2)CC1 (stereo unspecified)	-	-	?	15.8µM
COc1cc(CNc2cc(C)ccc2C)cc(OC)c1OC	.	.	-	-
CCCn1c(C)nc2c(c1=O)c1nc3ccccc3nc1n2CCC1=CCCCC1	-	-	?	20µM
Cc1ccc(S(=O)(=O)N2CCC(C(=O)N[C@@H](C)C(=O)Nc3ccc4c(c3)OCO4)CC2)cc1	-	-	-	-
c1ccc(-c2nnn(C34CC5CC(CC(C5)C3)C4)n2)cc1	-	.	31.6µM	-
COCCOc1ccc(C(F)(F)F)cc1NC(=O)COC(=O)c1c(C)noc1C	-	-	-	-
SMILES	FLuc inh	PK Bst	TSHR ag	HEK293 cAMP ctrl
CCOc1ccccc1-n1c(SCC(=O)Nc2nccs2)nnc1-c1ccoc1C	-	-	?	13µM
COc1ccccc1-c1cc(NCc2cccc(C)c2)ncn1	-[2.29 µM]	.	?	20µM
CN(C)c1ccc(NC(=O)CN2CCN(S(=O)(=O)c3cc(Cl)ccc3Cl)CC2)cc1	-	9.45	-	-[2.29 µM]
Cc1ccccc1Cn1cc(S(=O)(=O)CC(=O)N2CCCCC2)c2ccccc21	-	-	?	32µM
COc1ccc(-c2nnc(-c3cccnc3)o2)cc1OC	-	.	-	-
Cc1cnc(C(=O)Nc2ccc3c(c2)CCC3)cn1	16µM	-	-	-
CN(C)c1nc(Oc2ccc(C(=O)OCC(=O)Nc3ccccc3)cc2)nc(N(C)C)n1	-	.	?	3.2µM
O=C(OCCOc1ccccc1Cl)c1ccc(-n2cnnn2)cc1	-	-	?	40µM
Cn1c(=O)c2c(nc(CN3CCN(CCO)CC3)n2CCc2ccccc2)n(C)c1=O	-	.	-	-
COc1ccc(-c2cn3c(C)c(C(=O)Nc4cccc(NC(C)=O)c4)sc3n2)cc1	12.6µM	-	-	-
CCOC(=O)c1c(C)nc(-c2ccccc2)nc1N	25µM	-	-	-
CN(Cc1ccco1)c1nc(-c2ccc3c(c2)OCO3)nc2ccccc12	-[2.29 µM]	.	?	?
CC1(C)CCN(Cc2ccccc2)C1CC#N (stereo unspecified)	-	-	.	.
COc1ccc2sc(NC(C)=O)nc2c1	-	-	-	-
Brc1ccccc1-c1nnc(COc2ncnc3c2cnn3-c2ccccc2)o1	-	-	?	25µM
Cc1[nH]c(=O)[nH]c(=O)c1S(=O)(=O)N(C)Cc1ccccc1	-	-	-	-
O=C(CN1CCN(S(=O)(=O)c2cc(Cl)ccc2Cl)CC1)Nc1ccc2c(c1)OCCO2	-	4.74	.	-
O=C(Nc1ccc(C(=O)N2CCOCC2)cc1)Nc1cccc(Cl)c1	16µM	.	-	-
Cc1ccc(O)c(N=Nc2ccccc2)n1	13µM!	.	-	-
Cc1ccc(S(=O)(=O)N2CCN(c3nc(C)nc4sc(C)c(C)c34)CC2)cc1	-	-	-	-
